This is an account of results in ChEMBL document CHEMBL4808148, “HDAC6 screening dataset using tau-based substrate in an enzymatic assay yields selective inhibitors and activators” (2021).

Screen size: about 5,600 compounds; about 390 (7%) showed an effect of 50% or more. The sample holds strong results, similar compounds and a random draw of the others, so the mix is not that of the screen.

The assay addresses T1, Protein deacetylase HDAC6 (Homo sapiens) (UniProt Q9UBN7).
T1 sequence (whole entry): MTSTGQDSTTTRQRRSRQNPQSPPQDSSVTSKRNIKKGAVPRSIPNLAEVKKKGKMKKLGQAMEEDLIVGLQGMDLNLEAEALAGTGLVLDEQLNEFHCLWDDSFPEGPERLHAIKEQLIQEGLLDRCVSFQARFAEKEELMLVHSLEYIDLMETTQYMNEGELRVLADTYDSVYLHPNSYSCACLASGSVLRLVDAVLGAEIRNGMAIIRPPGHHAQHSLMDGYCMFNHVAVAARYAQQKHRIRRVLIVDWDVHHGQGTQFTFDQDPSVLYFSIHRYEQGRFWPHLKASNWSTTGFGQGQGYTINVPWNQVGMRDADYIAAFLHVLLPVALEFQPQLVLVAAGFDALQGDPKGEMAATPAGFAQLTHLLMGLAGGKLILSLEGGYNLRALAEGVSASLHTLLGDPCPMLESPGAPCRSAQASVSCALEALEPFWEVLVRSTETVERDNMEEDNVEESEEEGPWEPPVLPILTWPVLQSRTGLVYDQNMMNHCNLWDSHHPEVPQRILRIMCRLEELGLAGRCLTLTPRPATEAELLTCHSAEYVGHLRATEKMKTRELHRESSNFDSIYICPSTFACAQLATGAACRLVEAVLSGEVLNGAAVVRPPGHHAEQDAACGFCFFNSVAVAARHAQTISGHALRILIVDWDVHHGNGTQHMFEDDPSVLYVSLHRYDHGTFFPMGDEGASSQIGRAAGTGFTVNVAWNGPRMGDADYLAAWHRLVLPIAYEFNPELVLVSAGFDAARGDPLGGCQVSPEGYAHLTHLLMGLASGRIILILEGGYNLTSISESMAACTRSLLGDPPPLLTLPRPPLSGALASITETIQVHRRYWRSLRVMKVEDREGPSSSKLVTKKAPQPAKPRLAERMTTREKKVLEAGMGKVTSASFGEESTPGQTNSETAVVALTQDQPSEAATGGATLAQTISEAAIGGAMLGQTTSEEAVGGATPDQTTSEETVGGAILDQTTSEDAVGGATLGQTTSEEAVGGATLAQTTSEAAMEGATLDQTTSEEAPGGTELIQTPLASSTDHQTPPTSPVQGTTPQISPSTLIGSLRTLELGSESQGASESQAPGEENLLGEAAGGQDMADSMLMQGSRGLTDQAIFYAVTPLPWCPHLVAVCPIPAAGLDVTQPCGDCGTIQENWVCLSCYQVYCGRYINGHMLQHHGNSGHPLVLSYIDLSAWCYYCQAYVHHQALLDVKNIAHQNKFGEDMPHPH
To be noted: at 10 µM.
`CN(C)c1ccc(/C=C2\C(=O)Nc3ccccc32)cc1`: the inhibition turned out to be 101%. Turning to `O=C(O)[C@@H]1C[C@@H](O)CN1`, the inhibition was 16.1%. For `Oc1cc(O)cc(/C=C/c2ccc(O)c(O)c2)c1`, the inhibition stood at 85.2%.

As for `CCN(CC)CCCCN1c2ccccc2Oc2ccc(Cl)cc21`, the inhibition came out at 22.7%. The result for `N=C(N)NCCCC(NC(=O)C1CCCN1C(=O)C1CSSCCC(=O)NC(Cc2ccc(O)cc2)C(=O)NC(Cc2ccccc2)C(=O)NC(CCC(N)=O)C(=O)NC(CC(N)=O)C(=O)N1)C(=O)NCC(N)=O` (stereo not given) reads 12.1%; that for `CC1(C)CCC(C)(C)c2cc(C3(c4ccc(C(=O)O)cc4)OCCO3)ccc21`, -3.33%; that for `Nc1n[nH]c2nc3ccccc3nc12`, 53.6%. As for `CN1CCN(C(=O)c2nc3ccc(Cl)cc3[nH]2)CC1`, the inhibition came to 16.2%. With `COc1cc2c(cc1OC)CN(CCc1ccc(NC(=O)c3cccc4c(=O)c5cccc(OC)c5[nH]c34)cc1)CC2` the figure was 59.7%; with `C[C@@H]1CN(Cc2ncccn2)C[C@H]1c1nc2c(cnn2C2CCOCC2)c(=O)[nH]1`, -2.24%. Regarding `N#Cc1cccc(-c2nc(-c3cccnc3)no2)c1`, the inhibition is 19.8%. As to `CO[C@@H]1COCC[C@@H]1N[C@@H]1CC[C@@](C(=O)N2CCc3ncc(C(F)(F)F)cc3C2)(C(C)C)C1`, the inhibition was determined as 41.3%. Consider `C=CCN(C)CCCCCCOc1ccc(C(=O)c2ccc(Br)cc2)c(F)c1`, for which the inhibition amounted to 8.93%. Regarding `O=C(Nc1cnn2ccc(N3CCC[C@@H]3c3cc(F)ccc3F)nc12)N1CC[C@H](O)C1`, the inhibition was 28.9%. With `Clc1ccc(N/N=C(\c2ccccc2)c2ccccn2)nc1` the figure was 25.9%; with `CSCC[C@H](NC(=O)[C@H](CC(C)C)NC(=O)CNC(=O)[C@H](Cc1ccccc1)NC(=O)[C@H](Cc1ccccc1)NC(=O)[C@H](CCC(N)=O)NC(=O)[C@H](CCC(N)=O)NC(=O)[C@@H]1CCCN1C(=O)[C@H](CCCCN)NC(=O)[C@@H]1CCCN1C(=O)[C@@H](N)CCCN=C(N)N)C(N)=O`, 37.9%. The result for `O=C(Nc1ccc(C(=O)O)c(O)c1)c1ccccc1` reads 68.6%. The result for `O=c1[nH]c2ccccc2n1C1CCN(CCOc2ccccc2)CC1` reads 20.9%; that for `C[C@@H]1CCCN1CCc1cc2cc(-c3ccc(C#N)cc3)ccc2o1`, 25.1%. With `CCCN[C@H]1CCc2nc(N)sc2C1`, the inhibition was found to be 14.3%. For the compound `Nc1cc2c3ccccc3ccc2c2ccccc12`, the inhibition was 96%.

For the compound `COc1cc(C(=S)N2CCOCC2)cc(OC)c1OC`, the inhibition came out at 14.8%.

`COc1cc(C(=O)NS(=O)(=O)c2ccccc2C)ccc1Cc1cn(C)c2ccc(NC(=O)OC3CCCC3)cc12`: the inhibition amounted to 73.7%. Turning to `C[C@H]1CN(C[C@H](Cc2ccccc2)C(=O)NCC(=O)O)CC[C@@]1(C)c1cccc(O)c1`, the inhibition was found to be 72.7%.

Turning to `O=C(CCCCCCC(=O)Nc1cccnc1)NO`, the inhibition turned out to be 100%. With `Cc1ccccc1/N=N/c1ccc(/N=N/c2c(O)ccc3ccccc23)c(C)c1` the figure was 12%; with `O=P(O)(O)OC[C@H]1OC(O)(COP(=O)(O)O)[C@@H](O)[C@@H]1O` (stereo not given in full), 8.76%; with `CCC(c1ccccc1)c1c(O)c2ccccc2oc1=O` (stereo not given), 16.2%.

Regarding `COc1ccc(C(=O)Nc2sc3c(c2C(N)=O)CCCC3)cc1OC`, the inhibition is 31.6%. In the case of `O=C1C(O)=C(O)C(=O)C(O)=C1O`, the inhibition was 1.19%. With `Cc1c(Cl)cccc1Nc1ccccc1C(=O)O` the figure was 32.3%; with `Cc1cc(O)c(C(C)C)cc1Cl`, 35.2%; with `C[C@@]12CCC3[C@@](CC[C@@H]4[C@](C)(C(=O)O)CCC[C@@]34C)(CC1=O)C2` (stereo not given in full), 11.5%. The result for `O=C(O)c1cc2occc2[nH]1` reads 21.7%; that for `COc1cc(COc2cc(N)c(Cl)cc2C(=O)CCC2CCN(CCNS(C)(=O)=O)CC2)cc(OC)c1`, 28.1%; that for `CN(C)Cc1ccc(S(=O)(=O)n2ccc(/C=C/C(=O)NO)c2)cc1`, 101%. The result for `C=CCNc1nc(NCC=C)nc(N2CCN(C(c3ccc(F)cc3)c3ccc(F)cc3)CC2)n1` reads -4.35%; that for `CN(C(=O)C(Cl)Cl)c1ccc(OC(=O)c2ccco2)cc1`, 5.17%; that for `CC(C)N1CCN(c2ccc(C(=O)c3c(-c4ccc(O)cc4)sc4cc(O)ccc34)cc2)CC1`, 15%.

Turning to `NC1=NCC2c3ccccc3Cc3ccccc3N12` (stereo not given), the inhibition is 4.93%. Turning to `C=C1NC[C@H](O)[C@@H](C(=O)O)N1`, the inhibition was determined as -0.94%.

On to `CCC(=O)c1ccc(O)cc1`, for which the inhibition was 7.92%. As to `Cc1c(Cn2c(C)nc3c(C(=O)O)cc(N4CCOCC4)cc32)cccc1C(F)(F)F`, the inhibition is 13.4%. The result for `Cc1c(NC(=O)N2CCOCC2)ccc2c1c1ccccc1n2C(C)C` reads 21.6%; that for `C(#Cc1nc2ncccc2nc1OCCN1CCCC1)c1ccccc1`, 30.5%; that for `CCOC(=O)COc1ccc2c(=O)cc(-c3ccccc3)oc2c1`, 46.4%. With `C[C@H](NCc1ccc(OCc2ccccc2F)cc1)C(N)=O` the figure was 69.4%; with `Clc1cccc2c1CN(C1=NCCN1)C2`, -3.56%. The result for `O=C(Nc1ccccc1)c1cc([N+](=O)[O-])ccc1Cl` reads -6.48%. In the case of `C[C@@H](O)[C@H]1C(=O)N2C(C(=O)O)=C(S[C@@H]3CN[C@H](C(=O)Nc4cccc(C(=O)O)c4)C3)[C@H](C)[C@H]12`, the inhibition came out at 29.2%.
